The results in this text go back to PubChem BioAssay (Tox21).

Assay [1] deals with Thyrotropin receptor (Homo sapiens) (UniProt P16473). The experiment in a line: qHTS assay to identify small molecule antagonists of the thyroid stimulating hormone receptor (TSHR) signaling pathway (AID 1259385; calls by dose curve; further: nearly all actives have a fitted effect of over 20% in size). In outline: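 TSHR-HEK293 cells were plated and held 18 h at 37C/5% CO2, then given compound plus Ro20-1724 and stimulated with TSH at 1.5 ng/mL final. After 30 min at room temperature, cAMP was detected with cAMP-d2/anti-cAMP-cryptate (1 h) by fluorescence.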
Chain of Thyrotropin receptor (Homo sapiens) (P16473 whole entry, looked up): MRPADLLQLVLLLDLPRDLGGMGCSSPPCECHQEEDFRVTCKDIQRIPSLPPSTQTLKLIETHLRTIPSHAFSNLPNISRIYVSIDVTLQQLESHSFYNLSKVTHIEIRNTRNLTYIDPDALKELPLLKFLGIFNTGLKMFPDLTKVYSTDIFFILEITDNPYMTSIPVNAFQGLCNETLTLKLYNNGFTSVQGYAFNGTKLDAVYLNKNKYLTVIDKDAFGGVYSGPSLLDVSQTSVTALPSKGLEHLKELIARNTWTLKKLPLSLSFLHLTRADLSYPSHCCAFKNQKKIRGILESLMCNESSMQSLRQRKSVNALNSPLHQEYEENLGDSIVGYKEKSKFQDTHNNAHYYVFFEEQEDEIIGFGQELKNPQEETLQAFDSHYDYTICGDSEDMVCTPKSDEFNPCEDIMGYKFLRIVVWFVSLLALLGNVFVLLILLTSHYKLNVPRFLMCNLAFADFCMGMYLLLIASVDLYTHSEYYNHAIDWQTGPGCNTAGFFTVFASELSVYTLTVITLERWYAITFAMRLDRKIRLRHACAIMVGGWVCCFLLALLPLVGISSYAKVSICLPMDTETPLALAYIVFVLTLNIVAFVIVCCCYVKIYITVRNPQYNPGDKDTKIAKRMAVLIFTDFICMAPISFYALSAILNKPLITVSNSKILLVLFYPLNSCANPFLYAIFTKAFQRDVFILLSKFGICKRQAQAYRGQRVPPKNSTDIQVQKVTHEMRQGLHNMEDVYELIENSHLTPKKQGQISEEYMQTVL
For orientation: In qHTS, concentration-response curves come from the screen itself.

Assay [2] can be described thus: qHTS assay to identify small molecule agonists of the estrogen receptor alpha (ER-alpha) signaling pathway in the presence of an antagonist - cell viability counter screen (AID 1259386).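 Further: series mostly up to about 92 µM; cells exposed to compounds for 22 h at 37 °C before the viability read; nearly all actives have a fitted effect of over 30% in size.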 In outline: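 Using estrogen-depleted VM7Luc4E2 cells, the 15-concentration compound series was applied together with 10.0nM ICI-182,780 and incubated 22hr at 37C/5% CO2. Cell viability was then scored by CellTiter-Fluor.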

Assay [3] addresses Progesterone receptor (Homo sapiens) (UniProt P06401). The experiment in a line: qHTS assay to identify small molecule agonists of the progesterone receptor (PR) signaling pathway (AID 1346784; calls by dose curve; further: nearly all actives have a fitted effect of over 30% in size). In short, it runs like this:
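Agonist mode, quantitative HTS format in a HEK 293T line expressing a UAS-controlled beta-lactamase reporter; 16 hr compound exposure at 37C in 2% charcoal-stripped FBS, then LiveBLAzer B/G FRET fluorescence.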

Assay [4] has the same target. The experiment in a line: qHTS assay to identify small molecule antagonists of the progesterone receptor (PR) signaling pathway (AID 1346795; active means well fitted inhibition curve with a large enough effect in the signal ratio in the repeat runs, not every such curve was filed as active; the % refers to the signal ratio; further: potency means the concentration at half of the fitted maximal effect). In short, it runs like this:
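HEK293T PR-UAS-bla reporter cells in charcoal-stripped serum (2%) received compound after a 6 hr settling period, followed by R5020 agonist at 1 nM final; 16 hr incubation preceded the FRET substrate step and fluorescence measurement.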

Assay [5] is described as follows: qHTS assay to identify small molecule antagonists of the progesterone receptor (PR) signaling pathway - cell viability counter screen (AID 1346798). Further: series mostly up to about 92 µM; nearly all actives have a fitted effect of over 50% in size. In short, it runs like this:
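Same-well multiplex: after 16 hr at 37C with compound and R5020 stimulation, HEK293T cells carrying a UAS-bla reporter received LiveBLAzer substrate (2 hr RT), then CellTiter-Glo (30 min RT) for luminescent viability.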

Assay [6] is described as follows: qHTS assay to identify small molecule agonists of the progesterone receptor (PR) signaling pathway - cell viability counter screen (AID 1346799; calls by dose curve; further: nearly all actives have a fitted effect of over 45% in size). In outline:
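Counter screen for cytotoxicity: compound-treated PR-UAS-bla HEK293T cells (16 hr, 37C, 5% CO2) were assayed with CellTiter-Glo, luminescence measured after 30 min at room temperature.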

Assay [7] can be described thus: qHTS assay to identify small molecule antagonists of the TGF-beta/Smad signaling pathway - cell viability counter screen (AID 1346824). Further: nearly all actives have a fitted effect of over 50% in size. In outline: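 SBE-bla HEK 293T cells were plated overnight at 37 C, then given compounds in DMSO plus TGF-beta1 (added as 0.25 ng/mL solution) for 5 hr. After the bla read, CellTiter-Glo was added to the same wells and luminescence read after 30 min at room temperature.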

A short description of assay [8]: qHTS assay to identify small molecule agonists of the TGF-beta/Smad signaling pathway - cell viability counter screen (AID 1346829). Further: top concentration of the series differs between compounds; nearly all actives have a fitted effect of over 45% in size. In short, it runs like this: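 Same-well cytotoxicity: CellTiter-Glo added after the 2 hr room-temperature beta-lactamase substrate step, luminescence measured 30 min later; cells had 5 hr of compound at 37 C.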
Assay [9] can be described thus: qHTS assay to identify small molecule agonists of the TGF-beta/Smad signaling pathway (AID 1346859; active means well fitted activation curve with a large enough effect in the signal ratio in the repeat runs, not every such curve was filed as active; the % refers to the signal ratio; further: series mostly up to about 77 µM). In short, it runs like this: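 Smad-responsive beta-lactamase reporter cells (HEK 293T) received compounds from DMSO stocks after overnight attachment, were incubated 5 hr, then treated 2 hr with FRET substrate before dual-emission fluorescence measurement (405 nm excitation).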

Assay [10] has as its target Thyrotropin-releasing hormone receptor (Homo sapiens) (UniProt P34981). The experiment in a line: qHTS assay to identify small molecule antagonists of the thyrotropin-releasing hormone receptor (TRHR) signaling pathway (AID 1346877; active means well fitted inhibition curve with a large enough effect in the repeat runs, not every such curve was filed as active; further: series mostly up to about 51 µM). In short, it runs like this: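 Calcium signal in dye-loaded TRHR/HEK293 cells; compounds added 5 min before TRH (1 nM final); fluorescence monitored 3 min at 1 s steps.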

For assay [11] the target is unchanged. The experiment in a line: qHTS assay to identify small molecule agonists of the thyrotropin-releasing hormone receptor (TRHR) signaling pathway (AID 1346891; calls by dose curve;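 further: HEK293 cells expressing TRHR with calcium dye readout; series mostly up to about 58 µM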). In outline:
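Agonist-mode calcium mobilisation screen: TRHR-transfected HEK293 cells cultured overnight (18 h), dye-loaded for 2 h at 37 °C, exposed to compounds, and monitored by fluorescence for 3 min.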

Assay [12] in a line: Caspase-3/7 induction in HepG2 cells by small molecules, qHTS assay (AID 1346978). Further: nearly all actives have a fitted effect of over 15% in size. In short, it runs like this:
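Wild-type HepG2 cells (2,000/well) were settled 5 h at 37 C, 5% CO2, then exposed to compounds in DMSO for 17 h. Caspase-3/7 activity was read by luminescence 30 min after adding Caspase-Glo 3/7 reagent at room temperature.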

Assay [13] can be described thus: Caspase-3/7 induction in CHO-K1 cells by small molecules, qHTS cell viability counter screen (AID 1346979). Further: nearly all actives have a fitted effect of over 35% in size. In short, it runs like this: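 In the same wells as the caspase read, viability of compound-treated wild-type CHO-K1 cells was assessed using CellTiter-Fluor, added after 16hr at 37C and measured by fluorescence following 1hr further incubation.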
Assay [14] in a line: Caspase-3/7 induction in CHO-K1 cells by small molecules, qHTS assay (AID 1346980). Further: nearly all actives have a fitted effect of over 15% in size. In short, it runs like this:
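Wild-type cells were seeded at 1,500 per well and settled 5 hr at 37 C, 5% CO2, then exposed to DMSO-dissolved compounds for 17 hr. Caspase-Glo 3/7 reagent was added, and luminescence was read after 30min at room temperature.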

Assay [15] can be described thus: Caspase-3/7 induction in HepG2 cells by small molecules, qHTS cell viability counter screen (AID 1346981). Further: series mostly up to about 92 µM; nearly all actives have a fitted effect of over 30% in size. In outline:
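After a 5-hr attachment period at 37 C and 5% CO2, wild-type HepG2 cells received compounds in DMSO. Sixteen hours later CellTiter-Fluor was dispensed and the fluorescent signal quantified after a further hour.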

Assay [16] has as its target Nuclear receptor subfamily 1 group I member 2 (Homo sapiens) (UniProt O75469). Nature of the assay: Human pregnane X receptor (PXR) small molecule agonists, qHTS assay (AID 1346982). Further: nearly all actives have a fitted effect of over 35% in size. Further: potency means the concentration at half of the fitted maximal effect. In outline:
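Tox21 qHTS; PXR-Luc HepG2; compounds pinned from DMSO; 24 hr, 37 C; ONE-Glo luciferase detection, 30 min room temperature.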

The target is the same in assay [17]. The experiment in a line: CYP3A4 induction through human pregnane X receptor (PXR) by small molecules, qHTS assay (AID 1346984). Further: nearly all actives have a fitted effect of over 40% in size. In outline:
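Cells (DPX-2; HepG2 with PXR element plus CYP3A4-promoter luciferase) settled 5hr, then were treated 24hr at 37C. A 3hr, 3uM-final Luciferin-IPA step preceded luminescence measurement with One-Glo.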

Assay [18] shares this target. The experiment in a line: Human pregnane X receptor (PXR) activation by small molecules, qHTS assay (AID 1346985). Further: nearly all actives have a fitted effect of over 40% in size. In short, it runs like this:
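DPX-2 cells (HepG2 co-transfected with a PXR response element and a CYP3A4-promoter luciferase construct) were seeded at 2,000 per well, rested 5 hr at 37C, then exposed to DMSO-dissolved compounds for 24 hr. Activation was read as luciferase luminescence.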

The target of assay [19] is Cytochrome P450 2D6 (Homo sapiens) (UniProt P10635). Nature of the assay: Cytochrome P450 Family 2 Subfamily D Member 6 (CYP2D6) small molecule antagonists: luciferase reporter qHTS assay (AID 1671196). Further: nearly all actives have a fitted effect of over 50% in size. Further: potency means the concentration at half of the fitted maximal effect. In short, it runs like this:
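Room-temperature luminescent CYP2D6 activity assay: compound preincubated 10 min with enzyme–substrate mix, NADPH-initiated reaction 1 h, detection reagent 20 min before reading.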
Background: In a reporter assay the amount or activity of a reporter protein is the signal.

Assay [20] is described as follows: Human pregnane X receptor (PXR) small molecule agonists, qHTS cell viability counter screen (AID 1346977). Further: nearly all actives have a fitted effect of over 50% in size. In short, it runs like this:
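Measures live-cell protease fluorescence (CellTiter-Fluor) in PXR-Luc HepG2 cells treated 24hr with compounds at 37C. Cells had 5hr to attach before pin transfer of DMSO solutions.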

Values joined by “and” are separate entries in the source; they are usually repeats but may differ in a detail not shown here. Equal values may be shown once. Results filed as inconclusive are left out. More than one record can exist for a structure, and the calls need not agree. Active and inactive are the calls of the source. Unless noted, the call rests on the fitted dose curve; in most records, active means well fitted curve in the direction sought with a large enough effect in the repeat runs; inconclusive means weak or mixed curves; inactive means no such curve, though single readings can be large; an effect the other way counts as inactive or inconclusive.

Chain of Nuclear receptor subfamily 1 group I member 2 (Homo sapiens) (O75469 whole entry, looked up): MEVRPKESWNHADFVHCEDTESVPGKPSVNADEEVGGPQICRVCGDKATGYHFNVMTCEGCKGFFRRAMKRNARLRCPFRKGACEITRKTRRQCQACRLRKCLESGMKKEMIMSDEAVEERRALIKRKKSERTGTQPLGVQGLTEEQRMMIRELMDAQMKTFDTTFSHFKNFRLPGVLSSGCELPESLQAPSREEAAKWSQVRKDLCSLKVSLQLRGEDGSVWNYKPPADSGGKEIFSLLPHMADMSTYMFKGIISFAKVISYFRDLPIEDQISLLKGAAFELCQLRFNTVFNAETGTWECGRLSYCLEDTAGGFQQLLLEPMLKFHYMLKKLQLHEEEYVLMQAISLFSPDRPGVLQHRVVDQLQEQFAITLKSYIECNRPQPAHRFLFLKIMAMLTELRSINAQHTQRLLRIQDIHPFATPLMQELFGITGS
Chain of Progesterone receptor (Homo sapiens) (P06401 whole entry, looked up): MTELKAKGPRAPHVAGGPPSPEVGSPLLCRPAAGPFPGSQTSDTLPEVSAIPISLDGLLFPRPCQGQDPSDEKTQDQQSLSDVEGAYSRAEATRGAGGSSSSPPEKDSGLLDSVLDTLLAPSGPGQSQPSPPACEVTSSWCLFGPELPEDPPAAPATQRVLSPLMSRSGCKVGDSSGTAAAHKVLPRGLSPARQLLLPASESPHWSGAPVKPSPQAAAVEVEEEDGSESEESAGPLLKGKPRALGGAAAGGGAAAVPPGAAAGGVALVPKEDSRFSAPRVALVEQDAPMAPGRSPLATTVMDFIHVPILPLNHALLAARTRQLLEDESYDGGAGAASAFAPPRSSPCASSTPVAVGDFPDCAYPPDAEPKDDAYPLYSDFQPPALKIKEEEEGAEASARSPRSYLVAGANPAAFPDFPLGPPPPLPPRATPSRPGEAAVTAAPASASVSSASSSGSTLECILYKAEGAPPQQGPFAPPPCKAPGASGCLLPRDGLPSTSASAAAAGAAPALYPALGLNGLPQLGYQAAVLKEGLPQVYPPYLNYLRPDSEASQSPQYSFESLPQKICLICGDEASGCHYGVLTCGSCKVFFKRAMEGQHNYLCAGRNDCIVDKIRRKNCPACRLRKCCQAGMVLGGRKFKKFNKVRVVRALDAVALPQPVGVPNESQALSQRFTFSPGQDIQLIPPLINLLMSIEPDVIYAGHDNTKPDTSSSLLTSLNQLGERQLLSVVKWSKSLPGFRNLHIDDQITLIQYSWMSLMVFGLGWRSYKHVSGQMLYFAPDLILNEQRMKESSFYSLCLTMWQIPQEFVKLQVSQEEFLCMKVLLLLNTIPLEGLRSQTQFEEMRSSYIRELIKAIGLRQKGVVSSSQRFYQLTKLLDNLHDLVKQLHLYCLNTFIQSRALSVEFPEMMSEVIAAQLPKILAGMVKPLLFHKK
Chain of Cytochrome P450 2D6 (Homo sapiens) (P10635 whole entry, looked up): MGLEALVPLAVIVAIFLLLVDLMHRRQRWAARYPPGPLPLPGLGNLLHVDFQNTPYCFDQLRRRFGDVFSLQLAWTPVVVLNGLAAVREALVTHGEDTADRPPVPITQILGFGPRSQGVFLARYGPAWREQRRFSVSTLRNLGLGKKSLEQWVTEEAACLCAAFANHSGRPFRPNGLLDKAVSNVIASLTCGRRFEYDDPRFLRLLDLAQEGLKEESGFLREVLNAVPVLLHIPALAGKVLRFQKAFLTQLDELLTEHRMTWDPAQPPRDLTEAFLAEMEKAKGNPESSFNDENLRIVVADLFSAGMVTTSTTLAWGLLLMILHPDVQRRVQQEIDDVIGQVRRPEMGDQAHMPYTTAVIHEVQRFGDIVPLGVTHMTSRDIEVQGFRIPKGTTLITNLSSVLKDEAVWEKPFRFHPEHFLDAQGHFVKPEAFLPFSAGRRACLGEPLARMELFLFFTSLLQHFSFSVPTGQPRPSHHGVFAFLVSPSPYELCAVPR
Chain of Thyrotropin-releasing hormone receptor (Homo sapiens) (P34981 whole entry, looked up): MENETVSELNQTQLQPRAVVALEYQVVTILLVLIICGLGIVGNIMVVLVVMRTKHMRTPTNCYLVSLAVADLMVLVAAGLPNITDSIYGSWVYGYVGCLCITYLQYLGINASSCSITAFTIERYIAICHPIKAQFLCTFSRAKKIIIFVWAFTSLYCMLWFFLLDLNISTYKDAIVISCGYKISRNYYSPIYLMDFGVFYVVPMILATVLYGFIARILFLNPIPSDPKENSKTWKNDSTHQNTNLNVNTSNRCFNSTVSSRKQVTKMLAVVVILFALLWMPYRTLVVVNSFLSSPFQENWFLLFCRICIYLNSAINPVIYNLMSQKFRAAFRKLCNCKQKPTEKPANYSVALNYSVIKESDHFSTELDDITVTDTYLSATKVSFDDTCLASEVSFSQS

Take `CCCCCCCCCCCCCCCCCC(=O)OCC(O)CO` (centres undefined): the result in assay [1], in assay [9], in [10] and in assay [14] was inactive. Besides, the Potency result in assay [2], in assay [3], in assay [4], in [5], in [6] and in assay [7] was “inactive” throughout. The Potency result in [8], in assay [11], in assay [12], in [13], in assay [15] and in [16] was “inactive” each time. Also, the Potency entry in assay [17], in [18] and in assay [19] was “inactive” throughout.
As for `CN/C(=C\[N+](=O)[O-])NCCSCc1ccc(CN(C)C)o1`, the compound was called inactive in assay [1], in [9], in [10] and in assay [14]. Moreover, the Potency entry in assay [2], in [3], in assay [4], in assay [5], in [7] and in [8] was “inactive” each time. Further, the Potency result in assay [11], in assay [12], in [13], in assay [15], in assay [16] and in assay [19] was “inactive” each time.
As for `C=C(C)OC(C)=O`, the call in assay [1], in assay [9], in assay [10] and in [14] was inactive. For the same compound, the Potency result in assay [2], in [3], in assay [4], in assay [5], in assay [6] and in assay [7] was “inactive” in each case. In addition, the Potency result in assay [8], in [11], in assay [12], in assay [13], in assay [15] and in assay [16] was “inactive” each time. Further, the Potency in assay [19] is 13 µM (active) and inactive.
Turning to `CCOCCO`, the outcome in assay [1], in assay [9], in assay [10] and in assay [14] was inactive. The Potency result in [2], in assay [3], in [4], in assay [5], in [7] and in assay [8] was “inactive” in each case. The Potency result in [11], in assay [20], in [12], in assay [13], in assay [15] and in [16] was “inactive” each time. The Potency result in assay [19] was “inactive”.
For `CC(=O)c1ccc(S(=O)(=O)NC(=O)NC2CCCCC2)cc1`, the result in assay [1], in [9], in [10] and in assay [14] was inactive. In addition, the Potency result in assay [2], in [3], in assay [4], in [5], in assay [6] and in assay [7] was “inactive” in each case. Also, the Potency result in assay [8], in assay [11], in [12], in [13] and in assay [16] was “inactive” in each case. The Potency in assay [19] is 31.6 µM (active) and inactive.
For `CN(C)C=O`, the result in assay [1], in assay [9], in assay [10] and in assay [14] was inactive. Also, the Potency entry in [2], in [3], in assay [4], in [5], in assay [6] and in [7] was “inactive” each time. The Potency entry in [8], in assay [11], in [12], in [13], in assay [15] and in [16] was “inactive” throughout. Moreover, the Potency result in assay [19] was “inactive”.
For `COc1ccc(C(=O)c2ccccc2)c(O)c1`, the compound was called inactive in assay [1], in assay [9], in assay [10] and in [14]. Further, the Potency entry in assay [2], in assay [3], in [5], in [6], in assay [7] and in [8] was “inactive” in each case. In addition, the Potency entry in assay [11], in [20], in assay [12] and in [13] was “inactive” each time. Also, the Potency in assay [4] was 30.1 µM (active); in assay [16], 60.1 µM (active) and 54.5 µM (active); in assay [19], 44.1 µM (active).
